This is an account of results in PubChem BioAssay (EPA / NIEHS).

Assay [1] in a line: BSK_CASM3C_SRB: Viability Assessment in the BioMAP Diversity Plus: CASM3C Assay (AID 2283050).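 Note: total protein by SRB staining as cytotoxicity measure in parallel cultures; cells exposed to compound for 24 h.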 Particulars: primary human coronary artery smooth muscle cells.
Read-out in assay [2]: Thrombomodulin, THBD (gene 7056)
As to the kind of experiment: BSK_CASM3C_Thrombomodulin: BioMAP Diversity Plus: CASM3C Assay for Thrombomodulin Biomarker Activity (AID 2283051).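 Note: thrombomodulin protein level measured by ELISA 24 h after dosing.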 Particulars: primary human coronary artery smooth muscle cells; actives raise or lower the signal.

Read-out in assay [3]: Tissue Factor, F3 (gene 2152)
As to the kind of experiment: BSK_CASM3C_TissueFactor: BioMAP Diversity Plus: CASM3C Assay for Tissue Factor Biomarker Activity (AID 2283052).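 Note: cell surface tissue factor protein level read by ELISA.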 Particulars: primary human coronary artery smooth muscle cells; actives raise or lower the signal.

Read-out in assay [4]: Interferon-gamma inducible Protein 10 (IP10), CXCL10 (gene 3627)
As to the kind of experiment: BSK_hDFCGF_IP10: BioMAP Diversity Plus: hDFCGF Assay for Interferon-gamma inducible Protein 10 (IP10) Biomarker Activity (AID 2283053). Particulars: primary human foreskin fibroblasts; actives raise or lower the signal. Put shortly: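 ELISA quantification of IP-10 after a 24 h chemical exposure of human dermal foreskin fibroblast primary cultures. Both increases and decreases versus DMSO fitted.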

Read-out in assay [5]: Urokinase-type plasminogen activator receptor (uPAR), PLAUR (gene 5329)
The assay can be described thus: BSK_CASM3C_uPAR: BioMAP Diversity Plus: CASM3C Assay for Urokinase-type plasminogen activator receptor (uPAR) Biomarker Activity (AID 2283054).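 Note: cell-surface uPAR protein level quantified by ELISA.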 Particulars: primary human coronary artery smooth muscle cells; actives raise or lower the signal.

Read-out in assay [6]: Vascular cell adhesion molecule 1 (VCAM1), VCAM1 (gene 7412)
As to the kind of experiment: BSK_CASM3C_VCAM1: BioMAP Diversity Plus: CASM3C Assay for Vascular cell adhesion molecule 1 (VCAM1) Biomarker Activity (AID 2283055).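 Note: VCAM-1 protein level quantified by ELISA on the cells.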 Particulars: primary human coronary artery smooth muscle cells; actives raise or lower the signal.

Read-out in assay [7]: Collagen III, COL3A1 (gene 1281)
The assay can be described thus: BSK_hDFCGF_CollagenIII: BioMAP Diversity Plus: hDFCGF Assay for Collagen III Biomarker Activity (AID 2283056). Particulars: primary human foreskin fibroblasts; actives raise or lower the signal. The procedure, abridged: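 ELISA read-out of collagen III from human skin fibroblast cultures sampled 24 h post-dosing. Values were derived by bidirectional fitting relative to the DMSO vehicle control.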

Read-out in assay [8]: Epidermal growth factor receptor (EGFR), EGFR (gene 1956)
As to the kind of experiment: BSK_hDFCGF_EGFR: BioMAP Diversity Plus: hDFCGF Assay for Epidermal growth factor receptor (EGFR) Biomarker Activity (AID 2283057). Particulars: primary human foreskin fibroblasts; actives raise or lower the signal. Put shortly:
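EGFR levels by ELISA in human dermal fibroblast cultures, 24 h post-treatment, fitted bidirectionally versus DMSO. Parallel wells stained with sulforhodamine B to detect overt cytotoxicity.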

Read-out in assay [9]: Interleukin-8 (IL8), CXCL8 (gene 3576)
The assay can be described thus: BSK_hDFCGF_IL8: BioMAP Diversity Plus: hDFCGF Assay for Interleukin-8 (IL8) Biomarker Activity (AID 2283058). Particulars: primary human foreskin fibroblasts; actives raise or lower the signal. Put shortly: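 Cells used are human skin primary fibroblasts. Chemical is added, cultures run 24 h, then IL-8 is quantified by ELISA, and gain or loss versus DMSO control is fitted in both directions.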

Assay [10] is described as follows: BSK_hDFCGF_Proliferation: Cell Proliferation Assessment in the BioMAP Diversity Plus: hDFCGF Assay (AID 2283059).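 Note: curves fitted for both rise and fall of signal versus DMSO baseline.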 Particulars: primary human foreskin fibroblasts. Put shortly:
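This proliferation readout used SRB total-protein staining of human foreskin fibroblasts […], normalized to DMSO with bidirectional curve fitting.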

Read-out in assay [11]: Macrophage colony-stimulating factor (MCSF), CSF1 (gene 1435)
The assay can be described thus: BSK_hDFCGF_MCSF: BioMAP Diversity Plus: hDFCGF Assay for Macrophage colony-stimulating factor (MCSF) Biomarker Activity (AID 2283060). Particulars: primary human foreskin fibroblasts; actives raise or lower the signal. Put shortly: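 Primary human foreskin fibroblasts dosed with chemical; 24 h later, M-CSF quantified by ELISA; curves fitted in both directions vs DMSO negative control.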

Assay [12] in a line: BSK_hDFCGF_SRB: Viability Assessment in the BioMAP Diversity Plus: hDFCGF Assay (AID 2283061).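 Note: cells exposed to compound for 24 h before the read.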 Particulars: primary human foreskin fibroblasts. The procedure, abridged:
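Readout is SRB absorbance at 560 nm, reflecting total protein in parallel cultures of human foreskin fibroblasts harvested 24 h after chemical dosing. Activity was fitted bidirectionally relative to DMSO.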

Read-out in assay [13]: TIMP metallopeptidase inhibitor 1 (TIMP1), TIMP1 (gene 7076)
As to the kind of experiment: BSK_hDFCGF_TIMP1: BioMAP Diversity Plus: hDFCGF Assay for TIMP metallopeptidase inhibitor 1 (TIMP1) Biomarker Activity (AID 2283062). Particulars: primary human foreskin fibroblasts; actives raise or lower the signal. Put shortly:
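Human skin fibroblasts (primary), hDFCGF system; compound exposure 24 h; TIMP-1 by ELISA; bidirectional fit vs DMSO negative control; overt cytotoxicity by SRB in parallel wells.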

Read-out in assay [14]: Monokine induced gamma interferon (MIG), CXCL9 (gene 4283)
The assay can be described thus: BSK_hDFCGF_MIG: BioMAP Diversity Plus: hDFCGF Assay for Monokine induced gamma interferon (MIG) Biomarker Activity (AID 2283063). Particulars: primary human foreskin fibroblasts; actives raise or lower the signal. Put shortly: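 Chemicals were added to primary human foreskin fibroblast cultures, which were sampled 24 h later. MIG levels were then quantified by ELISA and responses fitted in both directions relative to DMSO.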

Read-out in assay [15]: Matrix Metallopeptidase 1 (MMP1), MMP1 (gene 4312)
As to the kind of experiment: BSK_hDFCGF_MMP1: BioMAP Diversity Plus: hDFCGF Assay for Matrix Metallopeptidase 1 (MMP1) Biomarker Activity (AID 2283064). Particulars: primary human foreskin fibroblasts; actives raise or lower the signal. The procedure, abridged:
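Human foreskin fibroblasts exposed to chemical for 24 h; MMP1 detected by ELISA, with DMSO as baseline for bidirectional fitting.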

Read-out in assay [16]: Vascular cell adhesion molecule 1 (VCAM1), VCAM1 (gene 7412)
As to the kind of experiment: BSK_hDFCGF_VCAM1: BioMAP Diversity Plus: hDFCGF Assay for Vascular cell adhesion molecule 1 (VCAM1) Biomarker Activity (AID 2283065).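 For AC50: VCAM-1 protein level quantified by ELISA after 24 h chemical exposure.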 Particulars: primary human foreskin fibroblasts; actives raise or lower the signal. The procedure, abridged: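 Human foreskin fibroblast primary cells, chemical exposure 24 h; VCAM-1 by ELISA; bidirectional fit, DMSO = negative control/baseline.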

Read-out in assay [17]: Plasminogen activator inhibitor-1 (PAI1), SERPINE1 (gene 5054)
As to the kind of experiment: BSK_hDFCGF_PAI1: BioMAP Diversity Plus: hDFCGF Assay for Plasminogen activator inhibitor-1 (PAI1) Biomarker Activity (AID 2283066). Particulars: primary human foreskin fibroblasts; actives raise or lower the signal. The procedure, abridged: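 PAI-1 levels in human dermal foreskin fibroblasts were quantified by ELISA 24 h after dosing, with gain or loss analysed against DMSO. Overt cytotoxicity was checked by sulforhodamine B total-protein staining in parallel cultures.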

Read-out in assay [18]: Intercellular Adhesion Molecule 1 (ICAM1), ICAM1 (gene 3383)
As to the kind of experiment: BSK_KF3CT_ICAM1: BioMAP Diversity Plus: KF3CT Assay for Intercellular Adhesion Molecule 1 (ICAM1) Biomarker Activity (AID 2283067). Particulars: primary human keratinocytes with fibroblasts; actives raise or lower the signal. The procedure, abridged: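 ICAM-1 levels are measured by ELISA 24 h after dosing a primary human co-culture of keratinocytes and foreskin fibroblasts. Activity in either direction is fitted relative to DMSO vehicle.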

Read-out in assay [19]: Interferon-gamma inducible Protein 10 (IP10), CXCL10 (gene 3627)
As to the kind of experiment: BSK_KF3CT_IP10: BioMAP Diversity Plus: KF3CT Assay for Interferon-gamma inducible Protein 10 (IP10) Biomarker Activity (AID 2283068). Particulars: primary human keratinocytes with fibroblasts; actives raise or lower the signal. Put shortly:
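Signal is secreted/surface IP-10 by ELISA in a human primary skin co-culture of keratinocytes and foreskin fibroblasts, taken 24 h post-dosing; DMSO served as negative control.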

Assay [20] in a line: BSK_KF3CT_SRB: Viability Assessment in the BioMAP Diversity Plus: KF3CT Assay (AID 2283069).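 Note: read 24 h after compound addition; fitted for both signal gain and loss against DMSO baseline.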 Particulars: primary human keratinocytes with fibroblasts. The procedure, abridged:
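Overt cytotoxicity is assessed as total protein by sulforhodamine B staining in parallel human skin co-cultures at 24 h after dosing. DMSO serves as negative control and baseline.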

The source made the active and inactive calls. Rule for the calls: active = hit-call score of the fitted dose curve at least 0.9, where 1 is the maximum; inactive = score below 0.9.

In the case of `CCC(CC)Nc1c([N+](=O)[O-])cc(C)c(C)c1[N+](=O)[O-]`, the result in assay [1], in assay [3], in assay [5], in assay [6], in assay [7] and in [8] was inactive. For the same molecule, the outcome in assay [9], in assay [12], in assay [13], in assay [17], in assay [18] and in [20] was inactive. Moreover, the AC50 in [2] is 16.3 µM (active); in assay [4] it was 20 µM (active); in assay [10], 29.2 µM (active); in assay [11] it was 13.5 µM (active); in assay [14] it was 11.8 µM (active); in assay [15] it was 6.93 µM (active). Besides, the concentration at half-maximal activity (AC50) in assay [16] is 11.9 µM (active); in [19], 13.8 µM (active).
`CNC(=O)ON=C(SC)C(=O)N(C)C`: the result in assay [1], in assay [2], in assay [3], in assay [4], in assay [5] and in [6] was inactive. Besides, the result in assay [7], in [8], in assay [10], in [11], in assay [12] and in assay [13] was inactive. The outcome in assay [14], in assay [15], in assay [16], in assay [17], in assay [18] and in assay [19] was inactive. For the same molecule, the result in assay [20] was inactive.
Consider `Cc1cc(C2CC2)nc(Nc2ccccc2)n1`, for which the result in assay [1], in assay [3], in assay [5], in assay [6], in assay [7] and in [8] was inactive. In addition, the result in [9], in assay [11], in assay [12], in assay [13], in assay [14] and in [15] was inactive. Besides, the result in assay [16], in [17], in assay [18] and in [20] was inactive. For the same molecule, the AC50 in assay [2] was 27.8 µM (active); in [4], 6.65 µM (active); in assay [10] it was 15 µM (active); in [19] it was 20 µM (active).
Regarding `CC[C@H](C)[C@H]1O[C@]2(C=C[C@@H]1C)C[C@@H]1C[C@@H](C/C=C(\C)[C@@H](O[C@H]3C[C@H](OC)[C@@H](O[C@H]4C[C@H](OC)[C@@H](NC)[C@H](C)O4)[C@H](C)O3)[C@@H](C)/C=C/C=C3\CO[C@@H]4[C@H](O)C(C)=C[C@@H](C(=O)O1)[C@]34O)O2`, the AC50 in assay [1] was 11.6 µM (active); in [4], 4.28 µM (active); in [5] it was 12.3 µM (active); in [6], 12 µM (active); in [7] it was 5.53 µM (active); in [8], 11.7 µM (active). Moreover, the AC50 in assay [10] is 1.43 µM (active); in [11], 2.85 µM (active); in assay [12], 3.85 µM (active); in assay [13], 4.4 µM (active); in assay [14] it was 5.27 µM (active); in [15] it was 6.78 µM (active). Also, the AC50 in assay [16] was 4.8 µM (active); in [17] it was 2.08 µM (active); in [18], 9.03 µM (active); in assay [19] it was 8.17 µM (active); in assay [20] it was 6.31 µM (active). In addition, the result in assay [2] and in assay [3] was inactive.
As for `CCOP(=S)(Oc1cnc(C(C)(C)C)nc1)OC(C)C` (stereo not drawn), the result in assay [1], in assay [3], in [5], in [6], in assay [8] and in assay [9] was inactive. The outcome in assay [13], in [15], in [17] and in assay [18] was inactive. Further, the AC50 in assay [2] was 20 µM (active); in [4] it was 29.2 µM (active); in assay [7] it was 31.3 µM (active); in assay [10] it was 31.7 µM (active); in [11] it was 20 µM (active); in assay [12] it was 37 µM (active). In addition, the AC50 in assay [14] is 31.6 µM (active); in assay [16], 26.8 µM (active); in [19] it was 18.4 µM (active); in assay [20], 31.4 µM (active).
Regarding `CCCOc1nn(C(=O)NS(=O)(=O)c2ccccc2C(=O)OC)c(=O)n1C`, the outcome in assay [1], in assay [2], in [3], in [4], in assay [5] and in [6] was inactive. Besides, the outcome in assay [7], in [8], in [9], in [10], in assay [11] and in [12] was inactive. Further, the outcome in [13], in assay [14], in [15], in assay [16], in assay [17] and in [18] was inactive. The result in assay [19] and in assay [20] was inactive.

One may read the AC50 as the concentration giving half of the maximal activity seen.
